CRE-bla Fsk – Cell signaling CRE-BLA (Fsk stim); Potency, µM (series often up to 38.2 µM), without a hit: at the top dose activity change, negative = inhibition, most hits filed as activators; CHO CRE-bla reporter (cAMP response element driving beta-lactamase), forskolin EC10, beta-lactamase ratio; 71,000 compounds, 2.5% hits; active = well fitted activation curve with a large enough effect in the signal ratio, with a control signal flat, not every such curve was filed as active; inconclusive = small, poorly fitted or top-dose-only effect, or effect the other way, or a change in a side signal; the % refers to the signal ratio; note: potency is the fitted concentration of half-maximal effect; % of control where 0% means no effect
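CHO CRE-bla cells, overnight plating in Opti-MEM with 0.5% dialyzed FBS; cpd titration + EC10 NKH 477, 3 h 37 °C; CCF4 2 h RT; ex 405/em 460 vs 530 ratio → %Activity, AC50.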
ERK AVP inh – qHTS Assay for Inhibitors of the ERK Signaling Pathway using a Homogeneous Screening Assay. Potency, µM (top dose mostly 57.5 µM), for inactives: top-dose activity, negative = inhibition, most hits filed as inhibitors. HEK293-V1b, vasopressin-stimulated pERK AlphaScreen. 72,000 compounds, 0.99% hits. AID 995, 2007; note: potency is the fitted concentration of half-maximal effect; % is set by controls: 0 for no effect and ±100 for the full control effect; nearly all actives have a fitted effect of over 55% in size
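Phosphorylated ERK1/2 detected via AlphaScreen bead proximity in lysates of V1b-expressing HEK293 cells given 25 nM vasopressin for 5 min after 30 min compound exposure (37 °C). AC50 from Hill equation; basal DMSO 0%, vasopressin 100%.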
HBB splicing – qHTS Assay for Modulators of Hemoglobin Beta Chain Splicing; HBB splicing reporter cell assay, activation; EGFP reporter with mutant IVS2-654 intron; response scale: normalised to 500 nM splice-correcting PNA; Potency, µM (highest dose often 46.1 µM), for inactives: top-dose activation, usual class: activators; 65,000 compounds, 0.06% hits; AID 925, 2007; note: potency is the fitted concentration of half-maximal effect; 0% is about no effect
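Compounds were applied for 2 days to HeLa EGFP-654 cells, 500/well in Optimem with 2% FCS. The reporter's EGFP is disrupted by mis-splicing of beta-globin intron IVS2-654. Readout: summed well GFP fluorescence from 488 nm laser scanning; reference was 500 nM antisense […] 654 PNA.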
Epigenetic mod – qHTS Assay for Epigenetic Modulators; 68,000 compounds, 0.09% hits; AID 597, 2007; Potency, µM (doses to about 46.1 µM), for inactives: at the top dose GFP derepression (activation); mouse C127i GFP locus derepression, cytometry, 30 h; note: % of control where 0% means no effect
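Derepression screen: silenced CMV-GFP reporter in murine C127i cells, 30 h compound incubation at 37 C, washed cells imaged by laser-scanning cytometer to enumerate GFP-expressing objects of 20 to 120 um.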
IkB signaling – IkB Signaling | ABC-DLBCL IkBa-CBG/CBR dual luciferase ratio, 4 h; response scale: scaled: untreated 0%, proteasome inhibitor 100% | Potency, µM (titrated, usually from 57.1 µM), for inactives: at the highest dose IkBa stabilization activation | 110,000 compounds, 0.04% hits; active = well fitted curve in the direction sought with a large enough effect in the signal ratio, not every such curve was filed as active; inconclusive = small, poorly fitted or top-dose-only effect, or a change in a side signal; the % refers to the signal ratio;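 note: potency is the fitted concentration of half-maximal effect; the direction sought is a rising ratio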
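In this assay, an IκBα–CBG68 fusion accumulates when IKK-driven degradation is blocked; native CBR normalizes for cell number. OCI-Ly3 cells were treated 4 h with compound and doxycycline, then green and red light read after Chroma-Glo addition.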
* = called active by the depositor; ? = inconclusive; / = not tested or not shown; [ ] = dose if it differs, or a comment. Many of the other results were omitted from the sample, so hits are more common in it than they were. Unless noted, calls come from the whole dose curve; as a rule, active = well fitted curve in the direction sought with a large enough effect; inconclusive = small, poorly fitted or top-dose-only effect, or another doubt; inactive = no such curve, though single readings can be large; an effect the other way counts as inactive or inconclusive.

SMILES | CRE-bla Fsk | ERK AVP inh | HBB splicing | Epigenetic mod | IkB signaling
CCc1ccccc1NC(=O)CN(C)S(=O)(=O)c1cccc2nsnc12 | / | / | / | / | -3%
Cc1cc(NC(=O)CSc2nc(-c3ccccc3F)nc3c2c(=O)n(C)c(=O)n3C)no1 | / | / | / | / | -4%
CCOc1ccccc1CNC(=O)c1cc(-c2ccc(OC)cc2)nc2ccc(C(C)C)cc12 | / | / | / | / | 1%
Cc1c(=O)n(OCc2ccccc2)c2ccccc2[n+]1[O-] | ? | -29% | ? | -4% | -1%
COc1ccccc1CNc1ncnc2ccc(-c3ccccc3OC)cc12 | ? | 20µM* | 2% | -1%[9.22 µM] | 14%[11.4 µM]
COc1cccc(-c2cc(NCc3cccc(C)c3)ncn2)c1 | 5µM* | ? | -1% | -4%[9.22 µM] | 1%[11.4 µM]
COc1ccc(O[C@H]2C=C[C@@H](c3ccccc3)O[C@@H]2CO/N=C(\C)CCN2CCCc3nc(C)c(C)cc32)cc1 | / | 9%[11.5 µM] | 1%[9.22 µM] | / | /
Cc1ccc2nc3c(cc(C#N)c(=O)n3CC3CCCO3)c(=O)n2c1 (configuration not stated) | 1.3µM* | -4% | -1%[57.5 µM] | 4% | 2%
CN1CCN(c2ncnc3ccc(-c4ccccc4C(F)(F)F)cc23)CC1 | ? | ? | 0% | 0%[9.22 µM] | 0%[11.4 µM]
Cc1cc(N)n2ncc(-c3cccc(Br)c3)c2n1 | 9%[7.6 µM] | -2% | -1%[0.0738 µM] | 0% | 3%
CCCn1c(=N)c(C(=O)NCc2ccco2)cc2c(=O)n3cc(C)ccc3nc21 | / | / | / | / | -2%
N#CC(C#N)=C(N)/C(C#N)=C/c1ccc(O)cc1 | -6% | 13µM* | -1% | -1% | 1%
COc1ccc(-c2cc(C(=O)N3CCCc4ccccc43)no2)cc1 | ? | 14% | 1% | -2% | ?
Cc1nn(C)c(C)c1CNC(=O)c1cc2n(n1)C(C(F)(F)F)CC(c1cccs1)N2 (configuration not stated) | 4% | 32µM* | / | -1% | ?
CCCOCCOC(=O)c1[nH]c2c(c1C)C(=O)CC(c1cc(OC)ccc1OC)C2 (configuration not stated) | 2.5µM* | -27% | 2% | -2% | ?
Cc1ccccc1Cn1nc(C)c(NC(=O)c2cc(-c3cccs3)on2)c1C | -15% | ? | 0% | -1% | 6%
CCSc1nc2ccccc2n1Cc1nc(N)nc(N(C)C)n1 | ? | ? | 0% | 0% | 1%
Cc1cc2ccccc2n1CCNC(=O)C1CCCC1 | -23% | 25% | 1% | 4% | 0%
COc1ccc(N2CCn3c2nc2c3c(=O)n(CCCc3ccccc3)c(=O)n2C)c(OC)c1 | -16% | 13µM* | 0%[0.369 µM] | 8% | ?
CSc1nc(N)nc(SC2C=CCCC2)c1C#N (configuration not stated) | 13µM* | -11% | 0% | 4% | 1%
CCN(CC)S(=O)(=O)c1cccc(-c2nnc(SCC(=O)NCCC3=CCCCC3)n2N)c1 | -6% | 40µM* | 0%[57.5 µM] | 1% | ?
COCCNc1nc(-c2ccc(C(=O)N(C)C)cc2)nc2ccccc12 | ? | 6% | 1% | -1%[9.22 µM] | -1%[11.4 µM]
COc1ccc(-c2noc(CSc3nnc(-c4ccncc4)n3-c3ccc(F)cc3)n2)cc1OC | ? | 25µM* | 2% | 3% | -4%
CC1CCCCN1CCNC(=O)c1cc2c(-c3ccccc3F)nn(C)c2s1 (configuration not stated) | 23% | -13% | -1% | / | 4%
COC(=O)c1sccc1NC(=O)c1ccc(Br)o1 | 4µM* | -1% | 1%[0.0738 µM] | -2% | 1%
SMILES | CRE-bla Fsk | ERK AVP inh | HBB splicing | Epigenetic mod | IkB signaling
COc1cccc(CNC(=O)CSc2nc(=O)[nH]c3c2CCCC3)c1 | / | / | / | / | 2%
COc1cc(N)c(Cl)cc1C(=O)N[C@H]1CCN(CCCOc2ccc(F)cc2)C[C@@H]1OC | ? | 32µM* | / | -1% | ?
COC(=O)c1sccc1NC(=O)c1ccoc1C | 10µM* | -4% | 1% | 5% | -4%
O=C(CCn1c(=O)c2sccc2n(Cc2cccc(F)c2)c1=O)NCc1ccc2c(c1)OCO2 | / | / | / | / | 0%
Cc1cc(NC(=O)CC(C)(C)C)nc2c1c(=O)oc1ccccc12 | 2µM* | 17% | 4% | 4% | -2%
CCOC(=O)CNC(=O)CSc1ncnc2c1cnn2-c1ccc(C)cc1 | 2% | 7.9µM* | / | 2% | -2%
CCn1cc(C(=O)OCc2ccc(F)cc2)c(=O)c2ccc(C)nc21 | 13µM* | -26% | 0% | 7% | -1%
Cc1cc(N)n2ncc(-c3ccccc3)c2n1 | 9% | 25µM* | / | -5% | ?
Cc1cc(C)n(-c2ccc(C(=O)OCn3nnc4ccccc4c3=O)cc2)n1 | ? | 7% | 2% | 0% | 3%
O=C(Nc1ccc2oc(-c3ccccc3F)nc2c1)c1cncc(Br)c1 | 0.5µM* | -6% | 4% | -3% | 0%
COc1ccc(OC)c(NC(=O)CC2C(=O)NCCN2C(=O)C(F)(F)F)c1 (configuration not stated) | / | / | / | / | -1%
CCCc1nc2oc3c(NCCOCCO)ncnc3c2c2c1COC(C)(C)C2 | 2µM* | ? | 2%[57.5 µM] | 2% | -3%
COc1ccc2c(C=Nc3c(C)n(C)n(-c4ccccc4)c3=O)c(O)n(Cc3ccco3)c(=O)c2c1 | 3.2µM* | -20% | 5% | 0% | 0%
N#Cc1c(NC(=O)CSc2n[nH]c(Cc3ccccc3)n2)oc(-c2ccccc2)c1-c1ccccc1 | ? | -12% | 0% | 0% | ?
O=C(c1ncn[nH]1)N1CCN(c2nc(-c3ccccc3)cs2)CC1 | 7% | ? | -2% | 4% | -1%
COc1ccc(C)cc1NCc1cccc(OC)c1OC | -1% | ? | 0% | 2% | 0%
Cc1ccccc1C(=O)Nc1ccc(OCc2cc(=O)n3cccc(C)c3n2)cc1 | / | / | / | / | 0%
Cc1cc(C(=O)OCn2nnc3ccccc3c2=O)c(C)n1-c1ccccc1 | 4µM* | ? | 3% | -3% | 1%
COc1ccc(CNC(=O)CS(=O)Cc2nc(-c3ccccc3C)oc2C)cc1 (configuration not stated) | -10% | 20µM* | -2% | / | 0%
COc1ccccc1CC(Cc1nc2ccccc2[nH]1)c1nc2ccccc2[nH]1 (configuration not stated) | / | 32µM* | / | / | /
CN(C)CCn1c2c(c(SCC(=O)Nc3ccc(F)cc3F)nc1=O)CCC2 | / | / | / | / | 2%
COc1ccccc1CNc1ncnc2ccc(-c3ccccc3C#N)cc12 | ? | 25µM* | 0% | 0%[9.22 µM] | 3%[11.4 µM]
COc1ccccc1CNc1ccnc(-c2ccc(N(C)C)cc2)n1 | 13µM* | ? | -1% | 2%[9.22 µM] | 10%[11.4 µM]
CCOC(=O)c1c(C)nc2ncccn12 | ? | -27% | 0% | -1% | -2%
Cc1cc(C)c2c(=O)cc(C(=O)Nc3ccc(S(=O)(=O)N(C)Cc4ccccc4)cc3)oc2c1 | / | / | / | / | -1%
COc1ccc(C2=Nn3c(nnc3-c3ccccc3)SC2)cc1OC | / | / | / | -4%[20.6 µM] | /

Screening results (PubChem)
